Results on 1 molecule are retold here after PubChem BioAssay AID2284167 (EPA ToxCast).

Molecules are shown by their SMILES. Results filed as inconclusive are left out. The source made the active and inactive calls. Rule for the calls: active = hit-call score of the fitted dose curve at least 0.9, where 1 is the maximum; inconclusive = response in the unintended direction; inactive = score below 0.9.

In the assay the target is human Neurotensin Receptor NT1 Agonism, NTSR1 (gene 4923) (UniProt P30989). Briefly: ERF_FR_GPCR_hNTSR1: Eurofins (ERF) G Protein-Coupled Receptor (GPCR) Radioligand Binding LeadHunter Assay for human Neurotensin Receptor NT1 Agonism. The procedure: ERF_FR_GPCR_hNTSR1 is a biochemical, single-readout assay that uses extracted gene-proteins in a cell-free assay. Measurements were taken 1 hour after chemical dosing in a 96-well plate. See NT1 Human Neurotensin GPCR Binding (Agonist Radioligand) Assay, Cerep.ERF_FR_GPCR_hNTSR1 is an assay component calculated from the ERF_FR_GPCR_hNTSR1 assay. It is designed to measure radioligand binding using a type of binding reporter as detected by scintillation counting with radiometry technology.Data from the assay component ERF_FR_GPCR_hNTSR1 was analyzed at the assay endpoint, ERF_FR_GPCR_hNTSR1, in the positive analysis fitting direction relative to DMSO as the negative control and baseline of activity. Using a type of binding reporter, gain-of-signal activity can be used to understand changes in binding as they relate to gene NTSR1. To generalize the intended target to other relatable targets, this assay endpoint is annotated to the gpcr intended target family, where the subfamily is neurotensin.
Chain of human Neurotensin Receptor NT1 Agonism, NTSR1 (gene 4923) (P30989 whole entry, looked up): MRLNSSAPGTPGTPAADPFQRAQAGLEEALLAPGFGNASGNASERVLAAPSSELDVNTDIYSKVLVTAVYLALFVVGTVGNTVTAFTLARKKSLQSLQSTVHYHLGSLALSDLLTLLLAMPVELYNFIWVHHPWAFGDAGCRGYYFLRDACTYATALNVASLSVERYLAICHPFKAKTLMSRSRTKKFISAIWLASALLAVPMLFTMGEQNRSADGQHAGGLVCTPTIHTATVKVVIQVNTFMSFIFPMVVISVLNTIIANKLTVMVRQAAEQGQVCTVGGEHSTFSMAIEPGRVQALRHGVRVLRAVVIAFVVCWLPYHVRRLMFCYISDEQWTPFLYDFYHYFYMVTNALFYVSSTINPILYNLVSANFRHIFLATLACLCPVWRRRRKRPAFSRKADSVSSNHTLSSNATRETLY
Human cells are incubated for 60 minutes at 4 C with [125I]Tyr3-neurotensin ligand (0.05 nM) and neurotensin as control inhibitor. Test Sample Requirements: Minimum for 1) Screen: 60 ul of 10 mM stock -OR- 1 mg (pre-weighed) for 10 uM final testing. 2) Dose Response: 90 ul of 10 mM stock -OR- 1 mg (pre-weighed) for a top concentration at 10 uM.
As for `O=C(/C=C/c1ccc(O)cc1)CC(=O)/C=C/c1ccc(O)cc1`, the AC50 is 2.99 µM (active).

As a reminder, the AC50 is the concentration giving half of the maximal activity seen.
